Screens as filed in PubChem BioAssay.
BoNT F protease = BoNT F light chain protease inhibition. AID 588497. 0.22% of 360,000 active. Multiplex microsphere protease cleavage assay, flow cytometry. inhibition, % at 10 µM; in the data active means inhibition above about 35%, passing the limit was not always enough; inconclusive means no clear call, values can overlap the other calls
BoNT A protease = inhibitors of Botulinum neurotoxin A light chain protease | multiplex microsphere protease substrate cleavage, flow cytometry | inhibition, % at 10 µM | 0.17% of 360,000 active
Anthrax LF prot = blocks Bacillus anthracis lethal factor protease. P15917. multiplex microsphere protease cleavage assay, LF. inhibition, % at 10 µM. 0.12% of 360,000 active. AID 588501
Target sequence (P15917 whole entry, looked up): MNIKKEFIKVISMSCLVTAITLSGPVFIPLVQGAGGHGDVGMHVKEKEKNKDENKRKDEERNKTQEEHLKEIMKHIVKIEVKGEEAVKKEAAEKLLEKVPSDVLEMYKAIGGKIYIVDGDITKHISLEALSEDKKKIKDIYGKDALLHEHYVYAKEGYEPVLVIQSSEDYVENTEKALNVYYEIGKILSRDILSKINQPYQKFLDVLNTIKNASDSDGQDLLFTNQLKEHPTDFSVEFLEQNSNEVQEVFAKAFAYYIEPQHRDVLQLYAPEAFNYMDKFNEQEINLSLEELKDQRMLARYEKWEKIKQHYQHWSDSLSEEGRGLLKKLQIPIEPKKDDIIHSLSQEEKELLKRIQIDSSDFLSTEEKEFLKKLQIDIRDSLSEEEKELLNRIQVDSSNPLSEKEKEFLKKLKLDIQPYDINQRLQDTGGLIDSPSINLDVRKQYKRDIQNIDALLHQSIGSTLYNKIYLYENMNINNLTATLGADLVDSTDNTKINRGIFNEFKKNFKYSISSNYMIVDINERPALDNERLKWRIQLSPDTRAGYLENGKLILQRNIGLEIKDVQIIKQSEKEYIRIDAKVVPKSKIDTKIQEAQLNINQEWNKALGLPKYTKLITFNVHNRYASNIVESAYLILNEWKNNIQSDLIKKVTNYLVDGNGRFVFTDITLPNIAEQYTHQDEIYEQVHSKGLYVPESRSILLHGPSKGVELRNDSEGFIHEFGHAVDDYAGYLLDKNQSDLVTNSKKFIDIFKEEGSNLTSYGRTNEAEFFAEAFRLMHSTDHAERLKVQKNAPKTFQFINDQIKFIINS
SSB-PriA inh = K. pneumoniae PriA-SSBct interaction inhibition | 0.6% of 430,000 active | inhibition, % at 33 µM | AlphaScreen SSBct-PriA binding, biotinylated peptide; in the data active means inhibition mostly above about 37%, no sharp cut-off; inactive means mostly below about 20%
Bead autofluor = counter-screen for toxin protease inhibitors: compound fluorescence; compound autofluorescence counterscreen, microsphere flow cytometry; stronger effect = higher value; fluorescence intensity (test concentration not listed); 3.1% of 360,000 active; in the data active means fluorescence intensity above about 16000; inconclusive means no clear call, values can overlap the other calls
Hits are given with their value; – = inactive; ? = inconclusive; · = no result given; ! = not active in a repeat. In the library only some 3.1% were active in any assay of this set; here they are far more common. Unless noted, no stated cut-off is given here; in the data, active means inhibition above about 30%; inconclusive means no clear call, values can overlap the other calls; inactive means below that.

SMILES	BoNT F protease	BoNT A protease	Anthrax LF prot	SSB-PriA inh	Bead autofluor
COc1ccc(C)cc1NC(=O)Cn1c(N2CCCC2)nc(C)cc1=O	·	·	·	–	·
CCCn1nnnc1-c1cccc(Cl)c1	–	–	–	–	20165
CC1CCCCN1C(=O)C12CCC(C)(/C(=N\O)C1)C2(C)C (stereo unspecified)	·	·	·	–	·
Cc1ccc(C(=O)NC(=S)/C=C2\N(C)c3ccccc3C2(C)C)cc1	–	42.1	–	–	–
CCOC(=O)c1c(C)[nH]c(C(=O)C(C)Cl)c1C (stereo unspecified)	–	–	–	–	–
O=C(c1ccccc1)N1CCn2c(nc3ccccc32)C1	–	?	–	–	19484
CCN1C=CC(=C2C(=O)c3ccccc3C2=O)C=C1	–	–	–	–	17505
COc1ccc(N=Cc2c(O)n(-c3cccc(C)n3)c(=O)c3ccccc23)c(OC)c1	?	–	63	–	–
O=C(CSc1nc2ccccc2s1)CSc1nc2ccccc2s1	–	–	–	–	–
COc1ccc(-[n+]2c(C)cc(/C=C3\Sc4ccccc4N3C)cc2C)cc1	–	68.5	–	·	–
CCOC(=O)c1cnc(Nc2nc3ccccc3o2)nc1C	–	–	–	–	20539
CCOC(=O)c1[nH]c(C)c(/C(O)=C2\C(=O)C(=O)N(CCN(C)C)C2c2cccc(OC)c2OC)c1C (stereo unspecified)	–	–	–	·	18747
CC(=NNC(=O)c1c[nH]c2ccccc12)c1ccc(C)o1	·	·	·	–	·
CC(C)CNS(=O)(=O)c1ccc2nc(NC(=O)c3ccccc3Cl)sc2c1	·	·	·	41	·
COc1cc(-c2nc3ccc(C)cn3c2Nc2ccc3c(c2)OCCO3)ccc1O	–	–	–	55	–
Cc1ccccc1Nc1ccc([N+](=O)[O-])c2nonc12	·	·	·	–	·
COc1ccc(N2CCc3c(C)nc4c(OC)cccc4c32)cc1	–	–	–	–	–
O=C(c1ccc(COc2ccccc2[N+](=O)[O-])o1)N1CCCCC1	–	–	–	–	19870
O=C(N(c1ccccc1)c1ccccc1)n1ccnc1	–	–	–	–	21662
O=C(NC1CCCC1)c1cc2nc(-c3ccccc3)cc(-c3ccccc3)n2n1	–	–	–	–	–
CNc1nnc(-c2ccncc2)s1	–	–	–	–	16766
CCOC(=O)C1C(c2ccccc2Cl)NC(=O)N(C)C1(O)C(F)(F)F (stereo unspecified)	–	–	–	–	16952
CCN(CC)c1ccc(C(=C2C=CC(=[N+](CC)CC)C=C2)c2ccc(S(=O)(=O)O)cc2S(=O)(=O)[O-])cc1	–	–	–	81.8	–
CCCCOC(=O)Nc1ccc(N2CCCCC2)cc1	–	–	–	–	–
COC(=O)c1ccc(Oc2nc(Nc3ccc(C)c(C)c3)nc(N(C)C)n2)cc1	–	–	–	–	24525
SMILES	BoNT F protease	BoNT A protease	Anthrax LF prot	SSB-PriA inh	Bead autofluor
CCN(CC)CCCN(Cc1cc2cc3c(cc2[nH]c1=O)OCO3)C(=S)NCCCN(C)C	?	–	–	–	–
COc1ccc(CNC(=O)NC[C@H]2CC(=O)N(c3ccc(Cl)cc3)C2)cc1OC	·	·	·	–	·
COc1ccc(CC(=O)NC[C@@H](c2cccs2)N(C)C)cc1OC	·	·	·	–	·
CCOc1ccc(C(=O)Nc2cc(-c3cccs3)nn2-c2nc(C)c(C)c(=O)[nH]2)cc1OCC	·	·	·	–	·
O=C(O)c1ccccc1Nc1ccc([N+](=O)[O-])cc1C(=O)O	?	–	–	–	–
Cc1cc(Nc2ccccc2C(=O)O)n2ncnc2n1	–	–	–	·	–
COc1ccc(C(=O)Nc2ccccc2C(=O)NCCCn2ccnc2)cc1	–	–	–	–	–
CC(C)c1ccccc1OCCOC[C@@H](O)CN1CCN(c2ccccc2F)CC1	·	·	·	–	·
CCOCC(=O)Nc1cc(C)nn1-c1nc(C)cc(=O)[nH]1	·	·	·	–	·
CCOc1ccc(NC(=O)CSc2nnc(-c3ccccn3)n2N)cc1	–	–	–	64!	–
c1ccc(CSc2nncn2-c2ccccn2)cc1	–	–	–	–	22351
O=C(NN=C1CC2C=CCC12)c1cccs1 (stereo unspecified)	·	·	·	–	·
Cc1sc(NC(=O)CSc2ncn(-c3ccccc3)n2)nc1-c1ccccc1	–	–	–	–	16319
Cc1ccc(-c2n[nH]c(-c3ccccn3)n2)cc1	·	·	·	–	·
COc1ccccc1-c1cc(C(=O)NCc2ccccc2)no1	–	–	–	–	21016
CCOc1ccc(C2=Nn3cnnc3SC2)cc1	–	–	–	–	22944
CCCCCCNC(=O)Cc1nc2nc(C)cc(C)n2n1	–	–	–	–	20841
O=C(NCc1ccc(F)cc1)C1CCN(C(=O)NCc2ccccc2)CC1	–	–	–	–	–
O=C(C1CC(=O)N(C2CCCCCCC2)C1)N1CCC2(CC1)OCCO2 (stereo unspecified)	–	–	–	–	22759
COc1cnc(-c2ccccn2)nc1Sc1c(Cl)cccc1Cl	–	–	–	–	–
Fc1ccccc1-c1nnc2sc(-c3ccccc3)nn12	·	·	·	–	·
O=C(/C=C/c1ccc(-c2ccccc2[N+](=O)[O-])o1)c1ccc(Br)cc1	–	?	–	–	21485
CCc1ccccc1NC(=O)CSc1nnc(-c2ccccn2)n1Cc1ccco1	·	·	·	54	·
CC(C)c1nccn1CC1CCN(S(=O)(=O)c2ccc(OC(F)(F)F)cc2)CC1	·	·	·	–	·
O=C(CSc1ccc(F)cc1)NCc1ccnc(-c2ccsc2)c1	·	·	·	–	·
SMILES	BoNT F protease	BoNT A protease	Anthrax LF prot	SSB-PriA inh	Bead autofluor
COc1ccc(NC(=O)Cn2cc(OCc3ccccc3F)c(=O)cc2CO)c(OC)c1	·	·	·	–	·
COc1ccc(C2=NN(C(=O)CSc3nnc(CNC(=O)c4ccco4)n3-c3ccccc3OC)C(c3ccc(F)cc3)C2)cc1 (stereo unspecified)	·	·	·	–	·
CC1(C)CC(=O)C2=C(C1)NC1=C(C(=O)c3ccccc31)C2c1ccc(Cl)cc1 (stereo unspecified)	–	–	–	–	–
O=C(NCC1CCCO1)C(=O)Nc1ccc(N2CCCS2(=O)=O)cc1 (stereo unspecified)	·	·	·	–	·
CCOC(=O)c1cn[nH]c1S(=O)(=O)Nc1cccc(C)c1C	·	·	·	–	·
CCCCC(O)(CCN1CCOCC1)c1ccc(Cl)cc1 (stereo unspecified)	–	–	–	–	21851
CN(C)S(=O)(=O)N1CCN(S(=O)(=O)N(C)C)CC1	–	–	–	–	–
Cc1cc(N2CCOCC2)nc2ccc(NC(=O)CCC(=O)N3CCC(C)CC3)cc12	–	–	–	–	19171
COC(=O)COc1ccc(Oc2cc(C)nc(SC)n2)nn1	–	?	–	–	21755
CCOn1c(-n2nc(C)cc2C)nc2ccccc2c1=O	–	–	–	–	20487
Clc1ccc(-c2ccc(-c3nn4c(-c5ccco5)nnc4s3)o2)cc1	–	–	–	–	–
O=C1NCCN1C(=O)NC[C@]1(O)CCc2ccccc21	·	·	·	–	·
COC(=O)Cn1c(=O)c2c(nc(Br)n2CC(=O)OC)n(C)c1=O	–	–	–	–	22104
C=CCn1c(CCNC(=O)c2ccccc2F)nnc1SCC(=O)Nc1ccccc1F	–	–	–	–	–
CCOC(=O)c1ccc(S(=O)(=O)NCCn2nc(-c3cccnc3)ccc2=O)cc1	·	·	·	–	·
O=C(NCCc1ccccc1)C1CCCN(C(=O)NC2CCCCC2)C1 (stereo unspecified)	–	?	–	–	22227
COc1ccc2c(c1)CCC[C@@]2(O)CNC(=O)Nc1ccccc1F	·	·	·	–	·
Cn1c(=O)n(CCc2ccccc2)c(=O)c2ncccc21	·	·	·	–	·
